Inconclusive results are not listed. Values without a mark were called inactive. Calls come from the whole dose curve; as a rule, active = well fitted inhibition curve with a large enough effect; inconclusive = small, poorly fitted or top-dose-only effect; inactive = no such curve, though single readings can be large or run the other way.
What follows are molecules tested against Retinaldehyde dehydrogenase 3 (Homo sapiens) (UniProt P47895) (assay: qHTS for Inhibitors of the Aldehyde Dehydrogenase Family (ALDH1A3) Validation screen (AID 2061312; note: nearly all actives have a fitted effect of over 45% in size)). Settings: ALDH1A3 enzyme inhibition qHTS validation, fluorescence; series mostly up to 84.7 µM; activity change, negative = inhibition: at the top concentration.
% is set by controls: 0 for no effect and ±100 for the full control effect.

SMILES	activity change, negative = inhibition
Nc1ncnc2c1nc(Sc1ccc(Cl)cc1)n2[C@H]1OC2COP(=O)(O)O[C@@H]2C1O (stereo not given in full)	27.2% [at 42.4 µM]
CCCn1c(=O)c2c(ncn2C)n(CCC)c1=O	10.5% [at 42.4 µM]
COc1cc(Cc2cnc(N)nc2N)cc(OC)c1OC	31% [at 42.4 µM]
CO[C@H]1O[C@@H]2O[C@]3(C)CC[C@@H]4[C@@H](C)CC[C@H]([C@H]1C)[C@]24OO3	8.07% [at 42.4 µM]
CCN1CCC[C@H]1CNC(=O)c1c(O)c(Cl)cc(Cl)c1OC	0.393% [at 42.4 µM]
OC[C@H]1O[C@@H](n2cnc3cncnc32)[C@H](O)[C@@H]1O	10.7% [at 42.4 µM]
O=C(O)c1cc(=O)cc(C(=O)O)[nH]1	23.9% [at 42.4 µM]
O=C(O)c1cc2cc(F)ccc2[nH]1	-9.23% [at 42.4 µM]
COc1ccccc1N1CCN(CCCNc2c(C)c(=O)n(C)c(=O)n2C)CC1	20.8% [at 42.4 µM]
CC1CCN=C(N)S1 (stereo not given)	32.2% [at 42.4 µM]
CCCn1c(=O)[nH]c(=O)c2[nH]cnc21	15.6% [at 42.4 µM]
N[C@@H](Cc1cnc[nH]1)C(=O)O	-21.2% [at 42.4 µM]
[Li+]	-0.671% [at 42.4 µM]
COC(=O)c1c(C)[nH]c(C)c1C(=O)c1ccccc1Cc1ccccc1	7.36% [at 42.4 µM]
COc1cccc(C(=O)NCCN2CCN(c3ccc(Cl)cc3)CC2)c1	-25.9% [at 42.4 µM]
CN1CCCC1CCOC(C)(c1ccccc1)c1ccc(Cl)cc1 (stereo not given)	0.258% [at 42.4 µM]
O=C(O)CC[C@@H](C(=O)O)N1C(=O)c2ccccc2C1=O	9.3% [at 42.4 µM]
CC1CCN(CC[C@H]2CCCN2S(=O)(=O)c2cccc(O)c2)CC1	-22.8% [at 42.4 µM]
O=c1[nH]c2cc(Cl)ccc2c(O)c1-c1ccc(Oc2ccccc2)cc1	16.9% [at 42.4 µM]
CNCCc1cnc(CCC(c2ccccc2)c2ccccc2)[nH]1	-5.42% [at 42.4 µM]

SMILES	activity change, negative = inhibition
N[C@@H](Cc1ccc(O)c(I)c1)C(=O)O	-11.2% [at 42.4 µM]
N[C@@H](CCC(=O)N[C@H](CSN=O)C(=O)NCC(=O)O)C(=O)O	-5.57% [at 42.4 µM]
Nc1nc2[nH]c(=O)cnc2c(=O)[nH]1	-4.55% [at 42.4 µM]
Nc1nc2ccc(Cl)cc2n2c(-c3ccccc3)nnc12	8.71% [at 42.4 µM]
NCCCCC(=O)O	6.36% [at 42.4 µM]
O=C(O)C1CCCNC1 (stereo not given)	3.37% [at 42.4 µM]
Cn1c(=O)c2c(nc(/C=C/c3cccc(Cl)c3)n2C)n(C)c1=O	-11.8% [at 42.4 µM]
CN1C2CCC1CC(OC(=O)c1c[nH]c3ccccc13)C2 (stereo not given)	8.53% [at 42.4 µM]
CCO/C([O-])=N/c1c[n+](N2CCOCC2)no1	13.9% [at 42.4 µM]
CC(C)(C)NC[C@H](O)COc1nsnc1N1CCOCC1	6.35% [at 42.4 µM]
O=C(CCSCc1ccco1)NNC(=O)N1Cc2ccccc2Oc2ccc(Cl)cc21	12.9% [at 42.4 µM]
CC(C)C(=O)c1c(C(C)C)nn2ccccc12	14.8% [at 42.4 µM]
CC(C)(C)NCC(O)COc1cccc2[nH]c(=O)[nH]c12 (stereo not given)	4.7% [at 42.4 µM]
CN1CCc2cc(Cl)c(O)cc2[C@@H](c2ccccc2)C1	-27.8% [at 42.4 µM]
Nc1c2c(nc3ccccc13)CCCC2O (stereo not given)	4.98% [at 42.4 µM]
CCCN(CCC)CCc1cccc2c1CC(=O)N2	-18% [at 42.4 µM]
CC[N+](CC)(CC)CC(=O)Nc1c(C)cccc1C	6.33% [at 42.4 µM]
CCOC(=O)[C@H](CCc1ccccc1)N[C@@H](C)C(=O)N1[C@H](C(=O)O)C[C@H]2CCCC[C@@H]21	-11.1% [at 42.4 µM]
CCN(Cc1ccncc1)C(=O)C(CO)c1ccccc1 (stereo not given)	11.5% [at 42.4 µM]
CC1=C(C(=O)O)N2C(=O)[C@@H](NC(=O)C(N)c3ccccc3)[C@H]2SC1 (stereo not given in full)	-5.44% [at 42.4 µM]

— PubChem BioAssay (NCATS)
